Pf Dd2 inh: inhibitors of Plasmodium falciparum Dd2 growth; P. falciparum Dd2 growth, SYBR Green, 72 h; hit rate 4.3% among 120,000; AID 1347417; Potency, µM (highest dose often 28.9 µM), hits mostly inhibitors; active = well fitted inhibition curve with a large enough effect; also: nearly all actives have a fitted effect of over 65% in size
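Readout: SYBR Green fluorescence, 485 nm excitation, 535 nm emission, after ~16 h lysis at 37C. Before that, Dd2-infected red cells (2.5% hematocrit) grew 72 h with compound, 29 uM top final concentration.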
Hits are given with their value; [ ] = dose if it differs, or a comment. Only a selection was taken, and hits are over-represented in it overall.

Cc1noc(-c2ccn3c(CNC(=O)C(C)c4ccccc4)nnc3c2)n1 (configuration not stated) was read as Pf Dd2 inh inactive.
`FC(F)(F)c1cccc(N2CCN(Cc3nnc(-c4ccccc4)o3)CC2)c1` gave Pf Dd2 inh inactive.
`COc1ccccc1-c1nc2c(c(SCC(=O)Nc3c(C)cc(C)cc3C)n1)Cc1c(CO)cnc(C)c1O2` gave Pf Dd2 inh inactive.
For COc1ccc2c(c1)CN(C(=O)N1CCOCC1)CC[C@H]1COC(=O)N21 the results were Pf Dd2 inh inactive.
COc1ccc(C(=O)N[C@@H]2CCC[C@@H]2C(=O)NCCC(C)C)cn1 was read as Pf Dd2 inh inactive.
Screening O=C(C1CCOCC1)N1CCC(Oc2cccc(F)c2)C1 (configuration not stated) returned Pf Dd2 inh inactive.
`CCNC(=O)c1ccc2c(c1)C1(CCN(CC3CC3)C1)CN2Cc1ccccc1` (configuration not stated) gave Pf Dd2 inh inactive.
Cc1ccc(N2CCC(NS(=O)(=O)C3CC3)C2=O)cc1C (configuration not stated) was read as Pf Dd2 inh inactive.
For CN1C[C@@H]2CCCN3CCC[C@@H]([C@H]23)[C@H]1CCCC(=O)NCC1CC1 the results were Pf Dd2 inh inactive.
Screening Cc1cc(C)cc(-c2ccc(CN)cc2)c1 returned Pf Dd2 inh 11µM.
Cc1ccc(CNC(=O)N2CCC(Cc3nc(-c4ccncc4)n[nH]3)CC2)cc1 was read as Pf Dd2 inh inactive.
For O=C(CCS(=O)(=O)c1ccccc1)N(Cc1cccnc1)c1nc2ccc(F)cc2s1 the results were Pf Dd2 inh inactive.
O=C(Nc1ccc(F)cc1F)N[C@H]1C[C@H]2C(=O)NC[C@@H](CCC(=O)N3CCc4ccccc43)N2C1 was read as Pf Dd2 inh inactive.
For O=C(c1nc(-c2ccc(Cl)nc2)c2cnccn12)N1CCOCC1 the results were Pf Dd2 inh inactive.
Screening Cn1cnc(C(=O)N2C[C@@H](COc3ccccc3)[C@H](C(N)=O)C2)c1 returned Pf Dd2 inh inactive.
`Cc1ccc(C)c(N2CCN(c3nc4ccc(C(=O)c5ccccc5)cc4n4cnnc34)CC2)c1` gave Pf Dd2 inh inactive.
C[S+](=O)([O-])N1CCC(Cn2ccc3c(N4CCOCC4)nc(-c4cccc5[nH]ncc45)cc32)CC1 was read as Pf Dd2 inh inactive.
Screening CCC(CC)C(=O)NC[C@@H]1C=C(C)[C@H](Cc2nc3ccccc3n2C)C[C@H]1C(C)C returned Pf Dd2 inh 11µM.
`O=C1COCCN1c1cc(-c2ccccc2Oc2ccccc2)cn2cncc12` gave Pf Dd2 inh inactive.
`CCCCNC(=O)C1CCc2sc(C(=O)N3CCOCC3)cc2C1` (configuration not stated) gave Pf Dd2 inh inactive.
`CC1CCN(S(=O)(=O)N2CCC(C(=O)N3CCCC3c3nc(C4CCOCC4)no3)CC2)CC1` (configuration not stated) gave Pf Dd2 inh inactive.
COc1cc(C2c3c(oc4ccc(C)cc4c3=O)C(=O)N2Cc2ccccc2)ccc1O (configuration not stated) was read as Pf Dd2 inh inactive.
`COC[C@@H]1CN(Cc2ccc(OC)c(OC)c2)C[C@H]1c1ccncc1` gave Pf Dd2 inh inactive.
Screening CC1(C(=O)N2CCCC2C(=O)Nc2ccccc2Oc2cccnc2)CC1 (configuration not stated) returned Pf Dd2 inh inactive.
For CCOC(=O)CCNC(=O)N1CCc2c(nc(-c3ccc(F)cc3)[nH]c2=O)C1 the results were Pf Dd2 inh inactive.
`COc1ccc(NC(=O)c2sc3nc4c(cc3c2N)CCCCCC4)c(OC)c1` gave Pf Dd2 inh inactive.
Screening COc1ccccc1-c1ncc2c(n1)OCCN(Cc1ccc(F)cc1F)C2=O returned Pf Dd2 inh inactive.
`CC(C)N1CC[C@H](c2nc3ccc(C#N)cc3[nH]2)C1` gave Pf Dd2 inh inactive.
Screening COc1ccccc1CN1CCC2(CC1)OC(=O)N(Cc1ccccc1F)C2(C)c1ccccc1 (configuration not stated) returned Pf Dd2 inh 4µM.
COc1ccc(NC(=O)c2sc3nc(C)c(C(=O)Nc4ccc(C)cc4C)c(-c4ccc(C)o4)c3c2N)cc1 was read as Pf Dd2 inh 8.9µM.
Screening FC(F)(F)c1ccccc1-c1cc(-c2cccnc2)c2cncn2c1 returned Pf Dd2 inh inactive.
For CC1(c2ccccc2)N(Cc2ccccc2C#N)C(=O)OC12CCN(C(=O)CN1CCOCC1)CC2 (configuration not stated) the results were Pf Dd2 inh inactive.
COc1cc(C(=O)NC2CCCc3c2[nH]c2c(Cl)cccc32)cc(OC)c1OC (configuration not stated) was read as Pf Dd2 inh 1µM.
Screening CN(Cc1cc(-c2ccccc2)no1)Cc1ncccc1C(=O)O returned Pf Dd2 inh inactive.
`CCOc1cc(=O)n2c(c1C(=O)Nc1cc(C)ccc1OC)CCCC2` gave Pf Dd2 inh inactive.
For CCN1CC2(CCN(C(=O)C3CCCCN3Cc3ccccc3)CC2)OC1=O (configuration not stated) the results were Pf Dd2 inh inactive.
For COc1ccc(NC(=O)O[C@@H]2CC[C@]3(C)C(CC[C@@H](O)[C@H]3CC(=O)N3CCC[C@H]3CO)[C@]2(C)CO)cc1 (some centres not stated) the results were Pf Dd2 inh inactive.
`COc1cccc(Cn2c(Cc3c[nH]c4ccccc34)n[nH]c2=O)c1` gave Pf Dd2 inh inactive.
`Cc1c(C(C)NC(=O)CN2CCOC2=O)cnn1-c1ccc(F)cc1F` (configuration not stated) gave Pf Dd2 inh inactive.
`Cc1nn(-c2ccc(C(F)(F)F)cc2)c(C)c1[C@@H]1C=C[C@@H](NC(=O)c2cccs2)C1` gave Pf Dd2 inh 2.8µM.
For CC(C)(O)c1cn(C[C@H]2C[C@@H]3CCN2C[C@@H]3C(=O)NCc2ccc(F)cc2)nn1 the results were Pf Dd2 inh inactive.
COc1ccc(N2CCN(CCCNC(=O)Nc3ccccc3)CC2)cc1 was read as Pf Dd2 inh inactive.
For COc1cccc(N2C(=O)NC(=NC3CCCC3)C23CCCN(Cc2ccc(N(C)C)cc2)C3)c1 (configuration not stated) the results were Pf Dd2 inh 11.2µM.
For NCc1ccccc1-c1cc(F)cc(F)c1 the results were Pf Dd2 inh 13µM.
O=C(NC[C@H]1OC[C@@H](NC2CCCCC2)[C@@H]1O)c1cccs1 was read as Pf Dd2 inh inactive.
`Cc1cccc(-c2nc3c4ccccc4nc(N4CCN(c5ccc(F)cc5)CC4)n3n2)c1` gave Pf Dd2 inh inactive.
Screening CCC(C(=O)NC1CCCCC1)n1c(SCc2cccc(C)c2)nc2ccncc21 (configuration not stated) returned Pf Dd2 inh inactive.
Screening Cc1ccc2c(CN3CCN(c4ccc(Cl)cc4)CC3)cc(=O)oc2c1 returned Pf Dd2 inh inactive.
Cc1cc(C(=O)N2CC(F)(F)C[C@H]2c2nc(C3CC3)no2)c(C)o1 was read as Pf Dd2 inh 3.2µM.
`CCC(=O)N1CCc2cc(Br)cc(S(=O)(=O)NCCc3ccccc3Cl)c21` gave Pf Dd2 inh inactive.
`C=CCCC(CN1CCOCC1)Oc1ccc(Cn2ccnc2)cn1` (configuration not stated) gave Pf Dd2 inh inactive.
Screening CCOC(=O)CSc1nc2c([nH]c3ccccc32)c(=O)n1-c1ccc(OC)cc1 returned Pf Dd2 inh inactive.
For Cc1ccc(/C=C/c2onc(C)c2S(=O)(=O)N2CCC(C(=O)Nc3cc(C)ccc3C)CC2)cc1 the results were Pf Dd2 inh inactive.
Screening CN(C)[C@@H]1CN(C(=O)Cc2cccnc2)CCC1(O)c1ccccc1 (some centres not stated) returned Pf Dd2 inh inactive[5.79 µM].

High-throughput results (PubChem BioAssay)
